Most compounds without a hit are left out; they make up all but 4% or so of the library.
Gli-Sufu block: Gli-Sufu pathway antagonists, primary screen, luciferase luminescence, Sufu-KO-LIGHT cells, uHTS; Sufu-KO-LIGHT fibroblasts, Gli luciferase reporter luminescence; inhibition, % at 5 µM; 340,000 tested, 0.74% active; AID 588413, 2011;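 active means inhibition above about 55%, limit read from the data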;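 further: 0% = DMSO-treated cells and 100% = wells with medium but no cells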
Beta apoptosis: inhibitors of cytokine-induced beta cell apoptosis, primary screen, luminescence. protection from apoptosis, % (no concentration beside the values). INS-1E cytokine-induced death, ATP luminescence, 48 h; percent of positive-control rescue, neutral wells zero. AID 435005, 2010. 300,000 tested, 0.8% active;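 active means Every replicate reaches about 75%, or at least half do and their mean reaches it too, limit read from the data; inconclusive means At least half of replicates reach the limit but their mean does not; inactive means Under half of replicates reach the limit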;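 further: 0% = cytokine-treated negative control wells and 100% = positive control rescue; higher means more ATP so stronger rescue from cytokine killing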
Mdm2-MdmX inh: inhibitors of human Mdm2-MdmX association, primary screen, cell-based, luminescence, split luciferase, SaOS-2, uHTS; Protein Mdm4 (Homo sapiens) + E3 ubiquitin-protein ligase Mdm2 (Homo sapiens), …; SaOS-2 split-luciferase Mdm2/MdmX complementation; inhibition, % at 8 µM; 330,000 tested, 3% active;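 active means inhibition of at least 50% at 8 µM in the primary screen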
Target sequence (O15151 whole entry, looked up): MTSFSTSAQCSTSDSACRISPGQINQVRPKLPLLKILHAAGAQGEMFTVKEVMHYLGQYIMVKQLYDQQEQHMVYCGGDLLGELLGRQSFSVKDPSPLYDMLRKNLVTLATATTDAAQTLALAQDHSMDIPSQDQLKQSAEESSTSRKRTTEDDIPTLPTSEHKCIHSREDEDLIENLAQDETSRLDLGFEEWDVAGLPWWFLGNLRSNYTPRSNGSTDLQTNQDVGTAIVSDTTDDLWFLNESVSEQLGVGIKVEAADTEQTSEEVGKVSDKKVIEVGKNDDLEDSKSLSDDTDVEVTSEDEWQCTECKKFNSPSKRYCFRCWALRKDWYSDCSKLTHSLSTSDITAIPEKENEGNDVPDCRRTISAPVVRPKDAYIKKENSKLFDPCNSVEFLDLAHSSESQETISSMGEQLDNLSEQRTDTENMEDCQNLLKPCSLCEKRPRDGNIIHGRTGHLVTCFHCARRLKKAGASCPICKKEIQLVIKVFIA
Target sequence (Q00987 whole entry, looked up): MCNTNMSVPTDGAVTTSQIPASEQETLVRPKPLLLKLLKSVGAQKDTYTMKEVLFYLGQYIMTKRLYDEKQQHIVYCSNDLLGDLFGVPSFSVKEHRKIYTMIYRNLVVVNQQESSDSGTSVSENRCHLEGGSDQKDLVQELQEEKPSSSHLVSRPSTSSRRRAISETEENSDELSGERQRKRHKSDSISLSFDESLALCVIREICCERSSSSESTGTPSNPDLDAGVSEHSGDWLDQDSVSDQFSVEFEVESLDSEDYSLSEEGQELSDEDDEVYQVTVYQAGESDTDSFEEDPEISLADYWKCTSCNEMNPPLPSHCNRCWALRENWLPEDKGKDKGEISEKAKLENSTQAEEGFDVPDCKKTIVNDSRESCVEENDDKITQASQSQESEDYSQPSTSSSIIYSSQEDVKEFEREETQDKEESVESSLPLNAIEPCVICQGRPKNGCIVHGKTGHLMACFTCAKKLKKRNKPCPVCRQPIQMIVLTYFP
Shn3 inh set2: reduction of Shn3 3'UTR firefly luciferase signal, primary screen, Schnurri-3 inhibitor project, cell-based, Clone20 osteoblasts, set 2. Clone20 osteoblast Shn3 3'UTR firefly luciferase, 24 h. inhibition, % at 12.5 µM. 360,000 tested, 0.52% active;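 active means mean inhibition of at least 75% with every replicate also reaching 75%; inconclusive means mean inhibition at least 75% but some replicate below; inactive means mean inhibition below 75%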;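 further: 0% = median of neutral control wells and 100% = pilot-screen positive control compound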
CSC inhib: cancer stem cell viability inhibitors, primary screen, luminescence; AID 2717, 2010; inhibition, % at 7.5 µM; 300,000 tested, 1.1% active; cancer stem cell-like cells viability; in the data active means inhibition above about 75%; inconclusive means no clear call, values can overlap the other calls; tested in HMLE shEcad cells
PAX8 reporter: inhibitors of PAX8-driven TPO luciferase reporter, primary screen, RMG-I cells, single concentration. AID 652154, 2013. 360,000 tested, 1.2% active. SteadyGlo, 24 h. inhibition, % at 12.6 µM;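 active means mean replicate inhibition at least 60% with every replicate also reaching 60%; inconclusive means only one of the two criteria is met; inactive means mean below 60% and not all replicates reaching 60%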;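 further: luciferase light reporting Pax8 driven TPO promoter activity; plate controls were median of neutral control wells for no effect and mitoxantrone controls for full effect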
Mdm2 MdmX conf: Mdm2-MdmX complex disruptors, retested hits, confirmation, luminescence, single concentration | shares compounds with Mdm2-MdmX inh | Mdm2-MdmX binding, luminescent assay | inhibition, % at 8 µM | 10,000 tested, 55% active; in the data active means inhibition above about 40%
FLuc counter: full-length luciferase signal inhibition, confirmation, counter-screen for Mdm2/MdmX interaction inhibitor project, cell-based, single concentration, SaOS-2. SaOS-2 full-length luciferase counterscreen, luminescence. 6,200 tested, 77% active. shares compounds with Mdm2-MdmX inh. inhibition, % at 8 µM;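 active means mean inhibition at 8 µM reaching about 37%, which flags the compound as non-specific, limit read from the data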;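 further: p53-null SaOS-2 cells with luciferase driven by a doxycycline-inducible promoter; compound on cells about two nights before reading with doxycycline added after day one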
Starred values were filed as active, the others as inactive.

`Cc1ccn2c(=O)c(C(=O)NC3CCCCC3C)c(O)nc2c1` (stereo not given) gave Gli-Sufu block -3, Mdm2-MdmX inh 67*, Shn3 inh set2 7, CSC inhib 21, PAX8 reporter -11, Mdm2 MdmX conf 67* and FLuc counter 68*.
Screening Cc1cc(=O)oc2cc(NC(=O)c3cccc(Br)c3)ccc12 returned Gli-Sufu block -13, Beta apoptosis 43, Mdm2-MdmX inh 66*, Shn3 inh set2 -44, CSC inhib 17, PAX8 reporter -49 and Mdm2 MdmX conf -32.
`CC(C)Cc1nc2oc3c(Cl)ncnc3c2c2c1CCCC2` gave Gli-Sufu block 5, Beta apoptosis 3, Mdm2-MdmX inh 68*, Shn3 inh set2 9, CSC inhib 76*, PAX8 reporter 8 and Mdm2 MdmX conf 9.
For COc1cccc(NC(=O)CSc2nc3c(sc4ccccc43)c(=O)n2CCCN2CCCC2)c1 the results were Gli-Sufu block 32, Beta apoptosis -4, Mdm2-MdmX inh 89*, Shn3 inh set2 -39, CSC inhib 7, PAX8 reporter -6 and Mdm2 MdmX conf 26.
COc1cc2nc(SCC(=O)c3ccc(Br)cc3)n3nc(C)nc3c2cc1OC was read as Gli-Sufu block 10, Beta apoptosis 4, Mdm2-MdmX inh 65*, Shn3 inh set2 8, CSC inhib -15, PAX8 reporter 35 and Mdm2 MdmX conf 19.
Screening c1ccc(Oc2cccc(OCCCCN3CCCC3)c2)cc1 returned Gli-Sufu block 19, Beta apoptosis 5, Mdm2-MdmX inh 7, Shn3 inh set2 5, CSC inhib 59 and PAX8 reporter -7.
C[C@H](CO)N1C[C@H](C)[C@H](CN(C)Cc2ccc(Cl)c(Cl)c2)Oc2ccc(NC(=O)Nc3ccc(F)cc3)cc2CC1=O was read as PAX8 reporter 6.
`CCC(=O)N1[C@H](CO)[C@H]2c3ccccc3N(S(=O)(=O)c3ccccc3C)C[C@H]21` gave PAX8 reporter 15.
`C=C1CCC[C@]2(C)C[C@H]3OC(=O)C(CN(Cc4ccc(OC)c(OC)c4)CC(C)O)[C@H]3CC12` (stereo not given in full) gave Gli-Sufu block 1, Beta apoptosis -44, Mdm2-MdmX inh 68*, Shn3 inh set2 2, CSC inhib 14, PAX8 reporter -43, Mdm2 MdmX conf 48* and FLuc counter 40*.
`CC(C)CCNCC(O)CON=C1c2ccccc2-c2ccccc21` (stereo not given) gave Gli-Sufu block 20, Beta apoptosis 29, Mdm2-MdmX inh 95*, Shn3 inh set2 28, CSC inhib 52, PAX8 reporter -25, Mdm2 MdmX conf 41* and FLuc counter 69*.
O=C(CN1CCOCC1)NCC[C@@H]1CC[C@@H](NC(=O)Nc2ccc(Cl)cc2)[C@H](CO)O1 was read as PAX8 reporter 11.
Screening COc1ccc(NC(=O)c2ccc(NC(=O)c3cccs3)cc2)cc1 returned Gli-Sufu block -4, Beta apoptosis 19, Mdm2-MdmX inh 67*, Shn3 inh set2 -5, CSC inhib 19, PAX8 reporter -2 and Mdm2 MdmX conf 26.
Screening CCOC(=O)C(C)Oc1cccc2c(=O)n(CC(=O)Nc3ccc4c(c3)OCCO4)ccc12 (stereo not given) returned Gli-Sufu block 8, Beta apoptosis 12, Mdm2-MdmX inh 48, Shn3 inh set2 25, CSC inhib -20 and PAX8 reporter -32.
C/C=C(/C)C(=O)OC1CC(C)(C)C[C@H]2C3=CC[C@@H]4[C@@]5(C)CCC(O[C@@H]6O[C@@H](C(=O)O)[C@@H](O)C(O[C@@H]7OC[C@H](O)[C@@H](O)[C@@H]7O[C@@H]7OC(CO)C(O)[C@@H](O)[C@@H]7O)C6O[C@@H]6OC(CO)C(O)C(O)C6O)[C@@](C)(CO)[C@@H]5CC[C@]4(C)[C@]3(C)CC(O)[C@@]12CO (stereo not given in full) was read as Gli-Sufu block 0, Beta apoptosis 44, Mdm2-MdmX inh 94*, Shn3 inh set2 3, CSC inhib 33, Mdm2 MdmX conf 48* and FLuc counter 17.
C/C(=N\Nc1nc(N)cc(Cl)n1)c1cccc(N)c1 was read as Gli-Sufu block -2, Beta apoptosis -1, Mdm2-MdmX inh 18, Shn3 inh set2 -23, CSC inhib -2 and PAX8 reporter -11.
For CN(C)CCCN(C(=O)/C=C/c1cccs1)c1nc2ccc(F)cc2s1 the results were Gli-Sufu block 11, Beta apoptosis 20, Mdm2-MdmX inh 59*, Shn3 inh set2 -27, CSC inhib 12, PAX8 reporter 26, Mdm2 MdmX conf 39 and FLuc counter 63*.
For CCN1C(=O)[C@H]2[C@@H](c3ccc(-c4ccc(Cl)c(Cl)c4)c(OC)c3)N[C@@](Cc3ccccc3)(C(=O)OC)[C@H]2C1=O the results were Gli-Sufu block -2, Beta apoptosis 1, Mdm2-MdmX inh 62*, Shn3 inh set2 16, CSC inhib 12, PAX8 reporter -17, Mdm2 MdmX conf 47* and FLuc counter 46*.
Fc1ccc(NC(=S)Nc2cccc3cnccc23)cc1 was read as Gli-Sufu block -7, Beta apoptosis 0, Mdm2-MdmX inh -2, Shn3 inh set2 11, CSC inhib 36 and PAX8 reporter -1.
Screening COc1ccc(CNCCC(c2ccc(F)cc2)c2ccc(OC(C)C)cc2)cc1OC (stereo not given) returned Gli-Sufu block -25, Beta apoptosis 7, Mdm2-MdmX inh 93*, CSC inhib 21, PAX8 reporter 24, Mdm2 MdmX conf 34 and FLuc counter 76*.
C[C@@H]1CN([C@H](C)CO)C(=O)c2cc(NC(=O)NC3CCCCC3)ccc2O[C@@H](C)CCCCO[C@@H]1CN(C)C(=O)c1ccccc1 was read as PAX8 reporter -27.
Screening COC(=O)c1c(-c2cccc3ccccc23)csc1NC(=O)Cc1ccc(OC)c(OC)c1 returned Gli-Sufu block 25, Beta apoptosis 24, Mdm2-MdmX inh 62*, Shn3 inh set2 87*, CSC inhib 37, Mdm2 MdmX conf 51* and FLuc counter 48*.
`O=S(=O)(c1ccc(F)cc1)N1CC[C@@H]2[C@H]1c1cc(Br)ccc1N[C@@H]2CO` gave PAX8 reporter -20.
For CSc1ccc(CN(C)C(=O)COc2ccc(C(=O)c3ccccc3)cc2)cc1 the results were Gli-Sufu block -11, Beta apoptosis -13, Mdm2-MdmX inh 65*, Shn3 inh set2 -6, CSC inhib -11, PAX8 reporter 9, Mdm2 MdmX conf 59* and FLuc counter 96*.
C/C(=N\NC(=O)c1nnn(-c2nonc2N)c1CSc1ccccc1)c1ccco1 was read as Gli-Sufu block -13, Beta apoptosis 2, Mdm2-MdmX inh 24, Shn3 inh set2 -11, CSC inhib -2 and PAX8 reporter 6.

Compound activity: PubChem BioAssay, several laboratories
